PubChem BioAssay AID1159580 (chemical genetic matrix, 2015)
Among all 5,500 compounds or so, about 2,000 (36%) were called active. About 18% were inconclusive and are not listed. Some of the results follow. Values without a mark were called inactive. No stated cut-off is given here; in the data, active means normalized growth mostly below about 0.91 (no sharp cut-off); inconclusive means no clear call, values can overlap the other calls; inactive means mostly above about 0.92.

Experiment: chemical genetic growth profiling, strain panel (AID 1159580);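 further: tested at 20 µM; growth read once vehicle control cultures reached saturation at 30 °C; 1 = growth at the plate median or of vehicle wells; lower values mean less growth of the strain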
Details: S. cerevisiae deletion strains, growth OD
[1] = locus YAL040C, strain CLN3, active compounds read low
[2] = locus YER002W, strain NOP16, active compounds read low
[3] = locus YNL175C, strain NOP13, active compounds read low
[4] = locus YNL197C, strain WHI3, active compounds read low
[5] = locus YNL224C, strain SQS1, active compounds read low
[6] = locus YOR083W, strain WHI5 (second series), active compounds read low

Compound | normalized growth [1] | normalized growth [2] | normalized growth [3] | normalized growth [4] | normalized growth [5] | normalized growth [6] | normalized growth (locus YPL055C, strain LGE1, active compounds read low) | normalized growth (locus YDR150W, strain NUM1, active compounds read low) | normalized growth (locus YDR363W, strain ESC2, active compounds read low) | normalized growth (locus YGR078C, strain PAC10, active compounds read low) | normalized growth (locus YJR075W, strain HOC1, active compounds read low) | normalized growth (locus YMR307W, strain GAS1, active compounds read low) | normalized growth (locus YNL322C, strain KRE1, active compounds read low)
CC(=O)SCC[N+](C)(C)C | 1.12 [resistant] (active) | 1.04 | 1.02 | 1.02 | 0.972 | 0.982 | 1.01 |  |  |  |  |  | 
C[N+](C)(C)CC(=O)O | 0.989 | 1 | 1.01 | 1 | 1.01 | 1.01 |  | 0.995 | 1.02 | 0.998 | 1.01 | 1.02 | 1
